12-LOX inh = inhibitors of human 12S-lipoxygenase ALOX12 | P18054 | purified 12hLO, xylenol orange hydroperoxide absorbance | Potency, µM (top dose mostly 108 µM), usual class: inhibitors | 580,000 tested, 1.1% active | AID 1671190
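Purified human 12hLO (150 nM final) in 25 mM Hepes, 0.01% Triton X-100, pH 7.0 was preincubated 15 min at room temperature with compound. Then 40 uM arachidonic acid was added, 30 min. Hydroperoxide was read by Fe-XO absorbance ratio 573/405 nm.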
IDH1 R132H inh = blocks human mutant IDH1 R132H enzyme. IDH1-R132H enzyme, NADPH consumption, diaphorase/resazurin fluorescence. Potency, µM (doses to about 76.6 µM), actives largely listed as inhibitors. AID 602179. O75874. 390,000 tested, 0.093% active; note: nearly all actives have a fitted effect of over 65% in size
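IDH1-R132H (0.5 ug/mL) preincubated 30 min with compound, then NADPH (0.016 mM) and alpha-KG (2 mM) added; 80 min at RT, pH 7.5. Remaining NADPH coupled via diaphorase/resazurin to fluorescence (540/590 nm); concentration-response curves normalized to no-enzyme control.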
Nrf2 activator = activators of Nrf2 (ARE) signaling; AREc32 ARE-luciferase reporter (MCF7-derived line), luminescence, 24 h; Potency, µM (titrated, usually from 46.1 µM), most hits filed as activators; 410,000 tested, 0.31% active; note: nearly all actives have a fitted effect of over 65% in size
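Each well held 1000 AREc32 cells, which were incubated with compound for 24 hr at 37 deg C after overnight attachment, and ARE reporter activity was quantified by firefly luciferase luminescence.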
Nrf2 block = Nrf2 pathway inhibition; A549 ARE-Fluc reporter, luciferase luminescence, 18-24 h; Potency, µM (doses to about 46 µM), actives largely listed as inhibitors; 360,000 tested, 2.1% active; AID 504444; note: nearly all actives have a fitted effect of over 60% in size
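Nrf2 activity is the BugLite luminescence, read 15 min after reagent at room temperature, following CellTiter-Fluor cytotoxicity readout (30 min, 37C). Compound titrations were applied for 18-24 h to 5000 A549 ARE_Fluc cells/well in 5% FBS OPTI-MEM.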
A549 tox = kills or reduces viability of A549 cells in Nrf2 counter-screen; Potency, µM (highest dose often 46 µM), most hits filed as inhibitors; A549 ARE-Fluc cells, CellTiter-Fluor viability, 18-24 h; 390,000 tested, 0.16% active
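A549 ARE_Fluc cells in 5% FBS OPTI-MEM were exposed to compounds in concentration-response for 18-24 h at 37 deg C. Viability was read by CellTiter-Fluor fluorescence (Ex 405/Em 525) after 30 min, before the luciferase read.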
LDHA inh = inhibitors of human lactate dehydrogenase A. P00338. purified LDHA, NADH/diaphorase-resazurin fluorescence; hits give low values. activity change, % (values are at about 110 or 230 µM). 480,000 tested, 0.15% active. AID 1347041; in the data active = activity change below about -30%; inconclusive = mostly about -25% to -30%
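Enzyme activity of human lactate dehydrogenase 5 (2 nM; 0.06 mM NADH, 0.2 mM pyruvate, 5 min, RT) is measured via a resazurin/diaphorase fluorescence readout of residual NADH.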
A number is an active result; . = inactive; ? = inconclusive; / = not tested or not shown; ! = not active in a repeat. Compounds with a hit are over-represented: about 2.7% of the library has one in this group of screens. Unless noted, calls come from the whole dose curve; as a rule, active = well fitted curve in the direction sought with a large enough effect; inconclusive = small, poorly fitted or top-dose-only effect, or another doubt; inactive = no such curve, though single readings can be large; an effect the other way counts as inactive or inconclusive.

SMILES	12-LOX inh	IDH1 R132H inh	Nrf2 activator	Nrf2 block	A549 tox	LDHA inh
COCCN(CC(N)=O)S(=O)(=O)c1cccc(Cl)c1	.	/	/	/	/	.
Cc1cccc(C(=O)NC(c2cccnc2)c2cc(C)ccc2C)c1 (stereo not drawn)	.	/	/	/	/	.
CCOC(=O)c1cnc2ccc(OCC)cc2c1Nc1ccc(OCc2ccccc2Cl)cc1	?	.	.	21µM	.	.
CN(C)c1cc[n+](CC(=O)Nc2ccc(Cl)cc2)cc1	.	.	.	6.5µM	.	.
CC(=O)Nc1cccc(NC(=O)COC(=O)c2ccccc2OCc2cccc(Br)c2)c1	?	/	/	/	/	.
COc1ccc(NCC(=O)Nc2cccc(S(=O)(=O)N3CCCC3)c2)cc1Cl	.	.	.	18.4µM	.	.
Cc1nn(Cc2c(Cl)cccc2Cl)c(C)c1NC(=O)c1cn(-c2ccccc2)nc1-c1ccccc1	/	.	.	11.6µM	13µM	.
Nc1nnnn1NCc1c(OCc2ccc(Cl)cc2Cl)ccc2ccccc12	?	/	/	/	/	.
NS(=O)(=O)c1ccc(-c2ccc(/C=N/Nc3ccc([N+](=O)[O-])cc3)o2)cc1	?	/	/	/	/	.
CCS[C@H]1CCN2C(=O)c3cc(-c4ccc(F)cc4F)ccc3NC(=O)[C@H]12	44.7µM	/	/	/	/	/
CC(=O)c1c(C)n([O-])c2cc(Cl)c(Cl)cc2[n+]1=O	.	/	/	/	/	.
CCN(CC)S(=O)(=O)c1ccc(NS(=O)(=O)c2ccccc2)cc1	.	/	/	/	/	.
CC(C)CCN1CCC(N2CCN(C(=O)c3ccc(Cl)s3)CC2)C1=O (stereo not drawn)	.	/	/	/	/	/
Cn1nnnc1Sc1ncnc2scc(-c3cccc(Br)c3)c12	.	/	.	23µM	.	.
O=C(c1ccccc1)c1ccc(OCC(O)CNCc2ccc(Cl)cc2)cc1 (stereo not drawn)	7.08µM	.	.	.	.	.
CC(C)(C)c1ccc(CN(Cc2ccccc2)C(=S)Nc2ccc(Br)cc2)cc1	?	/	/	/	/	.
Cc1cc(C(=O)OC(C)C(=O)NC(N)=O)c2ccccc2n1 (stereo not drawn)	.	/	/	/	/	-31.8
C/C(=N\NC(=O)c1cc(Br)ccc1O)c1ccccn1	.	.	.	.	.	.
CCO[C@@H]1OC(C(=O)NCc2ccccc2)=C[C@H](c2ccc(C(F)(F)F)cc2)[C@H]1CCCO	.	.	.	13µM	16µM	.
COc1ccc(-c2nnc3n2CCN(C(=O)Cc2ccccn2)C3)cc1	.	/	/	/	/	/
Clc1cccc(-c2nn3c(Cn4cnc5ccccc54)nnc3s2)c1	10µM!	.	.	.	.	.
O=C(Nc1nc2c(s1)CCCC2)c1cccc(S(=O)(=O)N2CCCc3ccccc32)c1	.	.	.	20.6µM	.	.
Cc1ccc(C(=O)N(Cc2ccco2)C2CC2)cc1C	.	/	/	/	/	.
CCOC(=O)C1=C(c2ccccc2)NC(SCC(=O)Nc2cccc(C)c2)=C(C#N)C1c1ccco1 (stereo not drawn)	.	.	.	?	13µM	.
COc1ccc(-c2cnc3c(NC=O)cc(-c4cc(OC)c(OC)c(OC)c4)cn23)cc1OC	.	/	.	/	/	.
SMILES	12-LOX inh	IDH1 R132H inh	Nrf2 activator	Nrf2 block	A549 tox	LDHA inh
CCCCCc1nc(N)c(C#N)c(-c2ccco2)c1CCCC	.	.	.	.	.	.
Cc1cccc(NC(=O)CSc2nc(COc3ccccc3)nc3ccccc23)c1C	.	.	.	25.9µM	?	.
COc1ccc(-c2csc(NC(=O)c3cccc(S(=O)(=O)N4CCN(C)CC4)c3)n2)cc1	.	.	.	15µM	.	.
CCCC(=O)Nc1nnc(Cc2ccc(OC)c(OC)c2)s1	.	/	/	/	/	.
O=C(NC(=S)NC1CCCC1)c1ccccc1	13µM	.	.	?	.	.
CCc1nc(N2CCN(C(=O)c3ccco3)CC2)c(C#N)c2c1COC(C)(C)C2	.	.	.	15µM	.	.
Cc1cccc(OCCn2c(NC(=O)c3ccco3)nc3ccccc32)c1	.	.	.	18µM	.	.
Cc1c(Cl)cccc1NC(=O)c1cc(-c2ccco2)on1	.	.	13µM	?	.	.
CN(C)CCCNS(=O)(=O)c1ccc(N2CCN(Cc3ccc4c(c3)OCO4)CC2)c([N+](=O)[O-])c1	2.8µM	.	.	.	.	?

Assay outcomes deposited in PubChem by National Center for Advancing Translational Sciences (NCATS).
